Screening data: PubChem BioAssay, several laboratories
Hits are enriched below; roughly 1.8% of the tested compounds scored in any of these assays.
APOBEC3A inh – APOBEC3A ssDNA deaminase inhibitors, primary screen, selectivity assay for APOBEC3G inhibitor project, biochemical, FAM/TAMRA oligo cleavage fluorescence. inhibition, % at 20 µM. AID 493011, 2011. recombinant A3A, FAM/TAMRA ssDNA deamination fluorescence. DNA dC->dU-editing enzyme APOBEC-3A (Homo sapiens), P31941. actives 0.41% (n = 330,000);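 active = at least 40% inhibition at 20 µM here, with at most 30% in a related deaminase screen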;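 note: plate controls were A3A with DMSO for no effect and wells lacking A3A enzyme for full effect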
beta cell repl – inducers of MIN6 beta-cell proliferation, primary screen, ATP luminescence, uHTS; MIN6 cells proliferation, ATPlite luminescence, 48 h; cells starved in 0.2% serum; 100% = growth in 10% serum; proliferation, % at 10 µM; actives 0.29% (n = 330,000); AID 2380, 2010;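 active = compounds whose signal lies at least 3.5 SD above the mean of all wells on their plate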;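 note: 0% = DMSO-treated cells in low-serum medium and 100% = 10% serum control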
VLA-4 inh – inhibition in human VLA-4 binding assay, primary screen, VLA-4 allosteric modulator project, MLPCN library, flow cytometry, VLA-4 expressing cells; Integrin alpha-4 (Homo sapiens), P13612; ligand binding flow cytometry; inhibition, % (about 7 µM as worked out from the volumes in the protocol); actives 0.2% (n = 330,000); in the data active = inhibition above about 50%
Target sequence (P13612 whole entry, looked up): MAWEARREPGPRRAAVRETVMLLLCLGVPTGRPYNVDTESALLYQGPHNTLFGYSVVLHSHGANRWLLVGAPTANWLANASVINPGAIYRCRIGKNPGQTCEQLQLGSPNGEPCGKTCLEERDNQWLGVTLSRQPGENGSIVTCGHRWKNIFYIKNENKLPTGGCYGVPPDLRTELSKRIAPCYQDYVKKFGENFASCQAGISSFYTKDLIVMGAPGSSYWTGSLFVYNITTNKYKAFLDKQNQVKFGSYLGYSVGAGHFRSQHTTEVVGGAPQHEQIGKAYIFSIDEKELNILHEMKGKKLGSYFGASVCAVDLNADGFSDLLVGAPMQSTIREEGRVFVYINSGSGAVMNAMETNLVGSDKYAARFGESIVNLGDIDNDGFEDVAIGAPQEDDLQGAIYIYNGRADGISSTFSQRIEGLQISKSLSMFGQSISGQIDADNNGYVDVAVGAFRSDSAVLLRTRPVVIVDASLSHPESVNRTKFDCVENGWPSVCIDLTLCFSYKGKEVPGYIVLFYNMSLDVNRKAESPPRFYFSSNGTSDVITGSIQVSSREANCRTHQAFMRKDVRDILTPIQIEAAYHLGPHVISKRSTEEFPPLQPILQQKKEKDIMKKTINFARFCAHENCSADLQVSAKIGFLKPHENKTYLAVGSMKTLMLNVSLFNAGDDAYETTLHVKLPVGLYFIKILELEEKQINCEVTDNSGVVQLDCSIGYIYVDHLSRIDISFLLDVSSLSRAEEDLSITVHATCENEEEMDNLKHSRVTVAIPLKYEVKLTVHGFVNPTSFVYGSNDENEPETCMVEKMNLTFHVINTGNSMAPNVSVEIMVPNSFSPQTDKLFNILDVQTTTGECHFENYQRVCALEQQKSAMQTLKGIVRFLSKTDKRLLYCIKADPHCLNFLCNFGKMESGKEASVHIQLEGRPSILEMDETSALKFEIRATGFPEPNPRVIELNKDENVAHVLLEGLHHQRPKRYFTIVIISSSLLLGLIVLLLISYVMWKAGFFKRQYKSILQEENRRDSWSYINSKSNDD
A3G deaminase – APOBEC3G DNA deaminase inhibitors, primary screen, biochemical, fluorescence, single-stranded DNA substrate, uHTS; DNA dC->dU-editing enzyme APOBEC-3G (Homo sapiens), Q9HC16; inhibition, % at 20 µM; actives 0.28% (n = 330,000); recombinant A3G, ssDNA deamination FAM/TAMRA fluorescence;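 active = inhibition of at least 40% at 20 µM, with no more than 30% in the related APOBEC3A deaminase screen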;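 note: plate controls were DMSO wells with A3G for no effect and wells lacking A3G enzyme for full effect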
NRP1-CendR mod – modulators of CendR peptide binding to NRP-1, primary screen, biochemical, fluorescence polarization, uHTS. FAM-RPARPAR peptide binding to NRP-1. AID 602438, 2012. actives 0.85% (n = 360,000). Neuropilin-1 (Homo sapiens), O14786. inhibition, % at 25 µM;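 active = inhibition or corrected inhibition above about 18%, plus a signal ratio from 0.5 to 1.5, limit read from the data, passing the limit was not always enough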
APOBEC3A confirm – APOBEC3A deaminase inhibitors, retest, confirmation, selectivity assay for APOBEC3G inhibitor project, biochemical, single concentration, fluorescence readout. shares compounds with APOBEC3A inh. recombinant A3A, ssDNA deaminase UDG fluorescence assay. inhibition, % at 20 µM. actives 63% (n = 1,400);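 active = inhibition reaching a set limit, 80% of the first screen's cutoff, at 20 µM in any replicate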;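 note: plate controls were DMSO wells with A3A for no effect and wells lacking A3A enzyme for full effect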
UDG A3A counter – E. coli UDG inhibitors, confirmation, counter-screen for APOBEC3A inhibitor project, biochemical, single concentration, fluorescence, FAM/TAMRA oligo; shares compounds with APOBEC3A inh; UDG counterscreen, FAM/TAMRA uracil oligo fluorescence; inhibition, % at 20 µM; 1,000 tested, under 10 active; AID 504714, 2011; call rule not given here
* hit, by the source's call; / = not tested or not shown.

SMILES	APOBEC3A inh	beta cell repl	VLA-4 inh	A3G deaminase	NRP1-CendR mod	APOBEC3A confirm	UDG A3A counter
CCN1C(=NCCCOC(C)C)N[C@@H](CCc2ccccc2)[C@H](C(=O)NCCCOC(C)C)[C@H]1C	42*	-6	-28	9	13	58*	-2
COc1ccc(C(CC(=O)N2CCOCC2)c2c(OC)cc(OC)c3c(-c4ccccc4)cc(=O)oc23)cc1 (centres undefined)	60*	-1	-6	11	-16	48*	-2
Cc1cc(C)nc(SCc2nnc(SCC(=O)Nc3ccc(Cl)c(C(F)(F)F)c3)o2)n1	70*	-1	6	-2	-8	-3	19
CN(C)C(=O)CSc1nc2cc(S(=O)(=O)N3CCOCC3)ccc2o1	-1	-4	0	23	-4	/	/
CCOc1ccc(OC(=O)c2cccc(S(=O)(=O)N3CCN(C)CC3)c2)cc1	60*	-4	8	6	9	18	/
Cc1cc(C)nc(/N=C2/NC(=O)CS2)n1	64*	-3	-9	-1	-13	-4	3
OCC1(Cc2ccc(F)cc2)CCCN(CCCC(F)(F)F)C1 (centres undefined)	-4	0	14	-3	-13	/	/
CC1(C)Cc2c(cnn2-c2ccccc2)C(NC(=O)CCc2ccc(=O)[nH]n2)C1 (centres undefined)	1	-3	10	-5	9	/	/
CC(C)(C)c1ccc(NC(=O)C2=CN3CCS(=O)(=O)N=C3C=C2)cc1	51*	2	11	9	-4	71*	-4
COc1cccc(-c2cc3nc(C)c(C)c(N4CCN(C(=O)c5ccoc5)CC4)n3n2)c1	/	/	/	/	-7	/	/
Cc1ccc(C(=O)NC(C(=O)NC2CCCC2)c2ccccc2)cc1 (centres undefined)	-5	0	6	-10	5	/	/
CCCN(CCC)CCNC(=O)C1(O)c2ccccc2NC(=O)N1c1cccc(OC)c1 (centres undefined)	-1	-4	-1	-3	1	/	/
CN1CCC(N(C)S(=O)(=O)c2ccc(NC(=O)c3ccc(S(=O)(=O)N(C)C)cc3)cc2)CC1	47*	-2	0	1	-4	39*	-3
Clc1ccc(Cl)c(-c2nn3c(Cn4cnc5ccccc54)nnc3s2)c1	13	-1	13	-2	3	/	/
COc1cccc(CN2CCN(Cc3cc4ccccc4[nH]3)CC2CCO)c1 (centres undefined)	4	3	-2	-2	-6	/	/
CCOC(=O)c1ccc(-c2c(-c3ccccc3OC)sc3cc4c(cc23)OCO4)cc1F	-6	-7	5	-14	-5	/	/
COc1ccc(/C=C/C(=O)N(CCC(N)=O)c2ccccc2)cc1S(=O)(=O)N1CCOCC1	41*	-1	/	-3	7	27*	-36
NNC(=O)c1ccc(N2CCc3ccccc32)c([N+](=O)[O-])c1	11	1	-6	4	9	/	/
CSCCC(NC(=O)c1ccco1)C(=O)N1CCN(Cc2ccccc2)CC1 (centres undefined)	-1	-3	10	-7	-2	/	/
CCCCCn1c2c(c(=N)c3ccccc31)CCC2	58*	-3	6	18	6	74*	2
Cn1nnnc1SCC(=O)N1CCN(S(=O)(=O)c2ccc(Cl)cc2)CC1	2	-4	1	2	6	/	/
O=C(Nc1cc2c(cc1Br)OCCCO2)c1ccccc1	55*	2	6	2	-1	1	/
CCN1CCN(c2ccc(S(=O)(=O)N3CCCCC3)cc2NC(=O)c2ccccc2)CC1	46*	2	7	7	-4	23*	2
CCOc1ccc(NC(=O)CN(C)C(=O)C2CC(=O)N(Cc3ccco3)C2)cc1OCC (centres undefined)	6	9	1	-9	4	/	/
COc1ccc(NC(=O)CN2C(=O)S/C(=C/c3cccn3-c3ccc(C(=O)O)cc3)C2=O)cc1	63*	-1	-2	25	-46	57*	/
SMILES	APOBEC3A inh	beta cell repl	VLA-4 inh	A3G deaminase	NRP1-CendR mod	APOBEC3A confirm	UDG A3A counter
CCN1C(=NCCOC)N[C@@H](CCc2ccccc2)[C@H](C(=O)OC)[C@H]1C	46*	1	0	4	13	66*	-3
CC1CC(C)(C)OC(C[N+]2(C)CCCCC2)O1 (centres undefined)	49*	-1	7	20	0	77*	3
CCN(CC(=O)Nc1c(F)cccc1F)C(=O)c1nc2nc(C)cc(C)n2n1	1	-5	/	2	2	/	/
Cc1cccc(N2CCN(C(=O)c3cc(COc4ccc(F)c(F)c4)on3)CC2)n1	-2	-5	9	-6	2	/	/
c1ccc(OCCNc2nc(NCC3CC3)nc3ccsc23)cc1	/	/	/	/	7	/	/
CC(=O)N1CCc2cc(Br)cc(S(=O)(=O)N3CCC(C(=O)O)CC3)c21	5	-4	9	7	-6	/	/
CCN(C[C@H]1N[C@@](C)(C(=O)OC)[C@H]2C(=O)N(C)C(=O)[C@@H]12)C(=O)COC	2	1	29	2	3	/	/
CCC(C)C(NC(=O)C1CCC(C)CC1)C(=O)NCCc1ccc(S(N)(=O)=O)cc1 (centres undefined)	-1	1	-2	-4	11	/	/
N#Cc1c(SCC(=O)Nc2nc3ccc(Br)cc3s2)sc2c(O)cc(=O)[nH]c12	43*	0	3	27	-114	39*	-4
CN(C)c1cccc(C(=O)OCc2cc(=O)oc3cc(O)ccc23)c1	74*	-2	-12	19	-26	75*	-2
CCOC(=O)CC(NS(=O)(=O)c1ccc2[nH]cc(C(=O)O)c(=O)c2c1)c1ccc(OCC)c(OC)c1 (centres undefined)	47*	0	-6	14	-6	33*	/
CC(C)c1cccc(-c2csc(C(C)(O)c3ccc(F)c(F)c3)n2)c1 (centres undefined)	/	/	/	/	16	/	/
Cc1ccc(OC2CCN(C(=O)[C@H]3O[C@@H](n4cnc5c(N)ncnc54)[C@H](O)[C@@H]3O)CC2)cc1	/	/	/	/	12	/	/
CC1=CC(C)(C)[N+](C)=CN1c1ccccc1	57*	0	5	15	5	70*	4
